Here are results for eight compounds from the supplement of paper PMC7156485.

Molecules are shown by their SMILES. A number with no mark means an inactive call.
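Further: TDF is a line of transformed human dermal fibroblasts of mesenchymal origin.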

In the assay the test system is HCC1569. Kind of assay: H1.0 immunofluorescence intensity relative to DMSO (% of DMSO); higher = stronger H1.0 induction, active = 140 or more. To be noted: concentration: 10 µM; 24 h. The gist of the method: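 Six fields per well were imaged at ×10 after the cells were fixed in 3.7% formaldehyde and stained with a rabbit anti-H1.0 antibody, an AlexaFluor 647 secondary and DAPI. The HCC1569 and TDF cells had been plated at 800 per well in 384-well plates (RPMI, 10% FBS) and treated in triplicate with compounds at 10 µM for 24 h at 37 °C. The values are the median of replicates of H1.0 nuclear intensity or cell number, as percent of the plate control. Smoothing for positional effects was applied to HCC1569 data.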
With `COc1cccc2c1C(=O)c1c(O)c3c(c(O)c1C2=O)CC(O)(C(C)=O)CC3OC1CC(N)C(O)C(C)O1` (stereo not drawn) [Daunorubicin], the H1.0 immunofluorescence intensity is 1730 (active).
The value for `CC(C)(CO)C(O)C(=O)NCCC(=O)O` (stereo not drawn) [Pantothenic acid] was 98.2; that for `CNC(C)C1CCC(N)C(OC2C(N)CC(N)C(OC3OCC(C)(O)C(NC)C3O)C2O)O1` (stereo not drawn) [Gentamycin] was 117; that for `CC(C)CCCC(C)C1CCC2C3CCC4=CC(N=O)CCC4(C)C3CCC12C` [(20S)-cholest-4-en-3-one oxime] was 101.
As for `OCc1cc(C(O)CNCCCCCCOCCCCc2ccccc2)ccc1O` (stereo not drawn) [Salmeterol], the H1.0 immunofluorescence intensity is 132.
`Nc1nc(OCc2cc(Br)cs2)c2[nH]cnc2n1` [6-[(4-bromo-2-thienyl)methoxy]-1H-purin-2-amine]: the H1.0 immunofluorescence intensity was 113.
For `CC(=O)C(C)=O` [2,3-Butanedione], the H1.0 immunofluorescence intensity was 92.3.
As for `COC(=O)[C@@H](N)Cc1ccc(O)c(O)c1.Cl` [L-3,4-Dihydroxyphenylalanine methyl ester hydrochloride], the figure is 96.8.
